Source: the supplement of paper PMC9262897, “Low-cost anti-mycobacterial drug discovery using engineered E. coli” (Nature Communications, 2022)
Where a name gives a salt, the structure may show the parent alone. ± gives the standard deviation of the averaged measurements.

Each compound was assayed on E. coli TESEC Mtb Asd (assay: growth (OD600 after 10 h); higher = more growth (less inhibition)). Settings: arabinose induction (level): High; compound 0.1 mM; raw OD600 reference: median of DMSO wells 0.331, cell-free background 0.041.
Protocol: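 TESEC E. coli strains in which the native enzyme is deleted and replaced by arabinose-inducible Mtb Asd, DapB, CysH or TrpD, each grown in its selective medium. Strains were screened against the Prestwick library at 0.1 mM and 1% DMSO in 384-well format at low and high arabinose induction. Growth is read as OD600 after 10 h in triplicate.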

| SMILES | growth |
| --- | --- |
| CN(C)CCN(Cc1ccc(Cl)cc1)c1ccccn1 [Chloropyramine hydrochloride] | 0.171 ± 0.017 |
| O=C1NCCN1CCN1CCC(c2cn(-c3ccc(F)cc3)c3ccc(Cl)cc23)CC1 [Sertindole] | 0.0531 ± 0.0039 |
| O=C1NCC2(CCN(CCc3ccccc3)CC2)O1 [Fenspiride hydrochloride] | 0.366 ± 0.098 |
| CC(C)[C@H]1CC[C@H](C(=O)N[C@H](Cc2ccccc2)C(=O)O)CC1 [Nateglinide] | 0.229 ± 0.039 |
| CCOC(=O)[C@H](CCc1ccccc1)N[C@@H](C)C(=O)N1CCC[C@H]1C(=O)O [Enalapril maleate] | 0.322 ± 0.039 |
| CC1(C)O[C@@H]2[C@@H](CO[C@@]3(COS(N)(=O)=O)OC(C)(C)O[C@@H]23)O1 [Topiramate] | 0.243 ± 0.055 |
| c1ccc2c(c1)CCCc1cc(NCCN3CCOCC3)nnc1-2 | 0.194 ± 0.055 |
| CC[C@@H]1C(=O)OC[C@@H]1Cc1cncn1C [Pilocarpine nitrate] | 0.222 ± 0.012 |
| Cn1ccnc1S [Methimazole] | 0.484 ± 0.0095 |
| NC[C@H]1O[C@H](O[C@H]2[C@H](O)[C@@H](O[C@H]3O[C@H](CO)[C@@H](O)[C@H](N)[C@H]3O)[C@H](N)C[C@@H]2N)[C@H](N)C[C@@H]1O [Tobramycin] | 0.0498 ± 0.00085 |
| O=C1C(CC[S+]([O-])c2ccccc2)C(=O)N(c2ccccc2)N1c1ccccc1 (configuration not stated) [Sulfinpyrazone] | 0.26 ± 0.063 |
| C=C1/C(=C\C=C2/CCC[C@]3(C)[C@@H]([C@H](C)CCCC(C)C)CC[C@@H]23)C[C@@H](O)C[C@@H]1O [Alfacalcidol] | 0.219 ± 0.033 |
